Experimental data published in PMC11062922 (Nature Chemical Biology, 2023).
Where two headings read alike, the source gives them in different places.

Tests used:
Conditions in all cases: read-out: apparent Kd, n = 1
[1] = test system: MAP2K1
[2] = test system: MAP3K5
[3] = test system: MAPK10
[4] = compound concentrations:100 nM and 1000 nM (sheet 'Lestaurtinib' of Supplementary Table 1),run:Lestaurtinib_02584_R2,Plate:MR017
[5] = compound concentrations:100 nM and 1000 nM (sheet 'Lestaurtinib' of Supplementary Table 1),run:Lestaurtinib_02584_R3,Plate:MR017
[6] = compound concentrations:100 nM and 1000 nM (sheet 'Lestaurtinib' of Supplementary Table 1),run:Lestaurtinib_02601_R1,Plate:MR018
[7] = compound concentrations:100 nM and 1000 nM (sheet 'Lestaurtinib' of Supplementary Table 1),run:Lestaurtinib_02606_R1,Plate:MR019
[8] = compound concentrations:100 nM and 1000 nM (sheet 'Lestaurtinib' of Supplementary Table 1),run:Lestaurtinib_02724_R1,Plate:MR021
[9] = compound concentrations:100 nM and 1000 nM (sheet 'Lestaurtinib' of Supplementary Table 1),run:Lestaurtinib_02741_R1,Plate:MR023
[10] = compound concentrations:100 nM and 1000 nM (sheet 'Lestaurtinib' of Supplementary Table 1),run:Lestaurtinib_02765_R3,Plate:MR026
[11] = compound concentrations:100 nM and 1000 nM (sheet 'Lestaurtinib' of Supplementary Table 1),run:Lestaurtinib_02766_R3,Plate:MR027
[12] = compound concentrations:100 nM and 1000 nM (sheet 'Lestaurtinib' of Supplementary Table 1),run:Lestaurtinib_02768_R3,Plate:MR028
[13] = compound concentrations:100 nM and 1000 nM (sheet 'Lestaurtinib' of Supplementary Table 1),run:Lestaurtinib_02795_R2,Plate:MR022
[14] = compound concentrations:100 nM and 1000 nM (sheet 'Lestaurtinib' of Supplementary Table 1),run:Lestaurtinib_03172_R3,Plate:MR031
[15] = compound concentrations:100 nM and 1000 nM (sheet 'Lestaurtinib' of Supplementary Table 1),run:Lestaurtinib_03260_R1,Plate:MR033
[16] = compound concentrations:100 nM and 1000 nM (sheet 'Lestaurtinib' of Supplementary Table 1),run:Lestaurtinib_03260_R3,Plate:MR033
[17] = compound concentrations:100 nM and 1000 nM (sheet 'Lestaurtinib' of Supplementary Table 1),run:Lestaurtinib_02367_R1,Plate:MR003
[18] = compound concentrations:100 nM and 1000 nM (sheet 'Lestaurtinib' of Supplementary Table 1),run:Lestaurtinib_02407_R1,Plate:MR005
[19] = compound concentrations:100 nM and 1000 nM (sheet 'Lestaurtinib' of Supplementary Table 1),run:Lestaurtinib_02407_R2,Plate:MR005
[20] = compound concentrations:100 nM and 1000 nM (sheet 'Lestaurtinib' of Supplementary Table 1),run:Lestaurtinib_02422_R2,Plate:MR006
[21] = compound concentrations:100 nM and 1000 nM (sheet 'Lestaurtinib' of Supplementary Table 1),run:Lestaurtinib_02437_R1,Plate:MR007
[22] = compound concentrations:100 nM and 1000 nM (sheet 'Lestaurtinib' of Supplementary Table 1),run:Lestaurtinib_02437_R2,Plate:MR007
[23] = compound concentrations:100 nM and 1000 nM (sheet 'Lestaurtinib' of Supplementary Table 1),run:Lestaurtinib_02473_R1,Plate:MR010

## Lestaurtinib
[1]; compound concentrations:100 nM and 1000 nM (sheet 'Lestaurtinib' of Supplementary Table 1),run:Lestaurtinib_02572_R1,Plate:MR015
  potency estimated from few doses: 1430 nM
[1]; compound concentrations:100 nM and 1000 nM (sheet 'Lestaurtinib' of Supplementary Table 1),run:Lestaurtinib_02577_R3,Plate:MR016
  potency estimated from few doses: 1750 nM
[1]; [4]
  potency estimated from few doses: 1720 nM
[1]; [5]
  potency estimated from few doses: 1990 nM
[1]; [6]
  potency estimated from few doses: 876 nM
[1]; [7]
  potency estimated from few doses: 884 nM
[1]; [8]
  potency estimated from few doses: 1600 nM
[1]; compound concentrations:100 nM and 1000 nM (sheet 'Lestaurtinib' of Supplementary Table 1),run:Lestaurtinib_02724_R2,Plate:MR021
  potency estimated from few doses: 2070 nM
[1]; compound concentrations:100 nM and 1000 nM (sheet 'Lestaurtinib' of Supplementary Table 1),run:Lestaurtinib_02724_R3,Plate:MR021
  potency estimated from few doses: 1610 nM
[1]; [9]
  potency estimated from few doses: 2060 nM
[1]; compound concentrations:100 nM and 1000 nM (sheet 'Lestaurtinib' of Supplementary Table 1),run:Lestaurtinib_02741_R3,Plate:MR023
  potency estimated from few doses: 1320 nM
[1]; compound concentrations:100 nM and 1000 nM (sheet 'Lestaurtinib' of Supplementary Table 1),run:Lestaurtinib_02748_R1,Plate:MR024
  potency estimated from few doses: 1440 nM
[1]; compound concentrations:100 nM and 1000 nM (sheet 'Lestaurtinib' of Supplementary Table 1),run:Lestaurtinib_02748_R3,Plate:MR024
  potency estimated from few doses: 1400 nM
[1]; compound concentrations:100 nM and 1000 nM (sheet 'Lestaurtinib' of Supplementary Table 1),run:Lestaurtinib_02752_R2,Plate:MR025
  potency estimated from few doses: 1510 nM
[1]; compound concentrations:100 nM and 1000 nM (sheet 'Lestaurtinib' of Supplementary Table 1),run:Lestaurtinib_02765_R2,Plate:MR026
  potency estimated from few doses: 1620 nM
[1]; [10]
  potency estimated from few doses: 1670 nM
[1]; compound concentrations:100 nM and 1000 nM (sheet 'Lestaurtinib' of Supplementary Table 1),run:Lestaurtinib_02766_R1,Plate:MR027
  potency estimated from few doses: 964 nM
[1]; [11]
  potency estimated from few doses: 1540 nM
[1]; [12]
  potency estimated from few doses: 2210 nM
[1]; [13]
  potency estimated from few doses: 771 nM
[1]; compound concentrations:100 nM and 1000 nM (sheet 'Lestaurtinib' of Supplementary Table 1),run:Lestaurtinib_02802_R1,Plate:MR029
  potency estimated from few doses: 1900 nM
[1]; compound concentrations:100 nM and 1000 nM (sheet 'Lestaurtinib' of Supplementary Table 1),run:Lestaurtinib_02896_R1,Plate:MR030
  potency estimated from few doses: 803 nM
[1]; [14]
  potency estimated from few doses: 823 nM
[1]; compound concentrations:100 nM and 1000 nM (sheet 'Lestaurtinib' of Supplementary Table 1),run:Lestaurtinib_03252_R1,Plate:MR032
  potency estimated from few doses: 1540 nM
[1]; [15]
  potency estimated from few doses: 1210 nM
[1]; [16]
  potency estimated from few doses: 2310 nM
[2]; compound concentrations:100 nM and 1000 nM (sheet 'Lestaurtinib' of Supplementary Table 1),run:Lestaurtinib_02364_R1,Plate:MR002
  potency estimated from few doses: 938 nM
[2]; [17]
  potency estimated from few doses: 1240 nM
[2]; compound concentrations:100 nM and 1000 nM (sheet 'Lestaurtinib' of Supplementary Table 1),run:Lestaurtinib_02381_R1,Plate:MR004
  potency estimated from few doses: 987 nM
[2]; compound concentrations:100 nM and 1000 nM (sheet 'Lestaurtinib' of Supplementary Table 1),run:Lestaurtinib_02381_R2,Plate:MR004
  potency estimated from few doses: 926 nM
[2]; compound concentrations:100 nM and 1000 nM (sheet 'Lestaurtinib' of Supplementary Table 1),run:Lestaurtinib_02381_R3,Plate:MR004
  potency estimated from few doses: 826 nM
[2]; [18]
  potency estimated from few doses: 1600 nM
[2]; [19]
  potency estimated from few doses: 1350 nM
[2]; [20]
  potency estimated from few doses: 1150 nM
[2]; [21]
  potency estimated from few doses: 1460 nM
[2]; [22]
  potency estimated from few doses: 983 nM
[2]; compound concentrations:100 nM and 1000 nM (sheet 'Lestaurtinib' of Supplementary Table 1),run:Lestaurtinib_02438_R2,Plate:MR008
  potency estimated from few doses: 1370 nM
[2]; compound concentrations:100 nM and 1000 nM (sheet 'Lestaurtinib' of Supplementary Table 1),run:Lestaurtinib_02438_R3,Plate:MR008
  potency estimated from few doses: 1530 nM
[2]; compound concentrations:100 nM and 1000 nM (sheet 'Lestaurtinib' of Supplementary Table 1),run:Lestaurtinib_02443_R1,Plate:MR009
  potency estimated from few doses: 1310 nM
[2]; compound concentrations:100 nM and 1000 nM (sheet 'Lestaurtinib' of Supplementary Table 1),run:Lestaurtinib_02443_R2,Plate:MR009
  potency estimated from few doses: 1410 nM
[2]; [23]
  potency estimated from few doses: 969 nM
[2]; compound concentrations:100 nM and 1000 nM (sheet 'Lestaurtinib' of Supplementary Table 1),run:Lestaurtinib_02473_R2,Plate:MR010
  potency estimated from few doses: 1430 nM
[2]; compound concentrations:100 nM and 1000 nM (sheet 'Lestaurtinib' of Supplementary Table 1),run:Lestaurtinib_02473_R3,Plate:MR010
  potency estimated from few doses: 858 nM
[2]; compound concentrations:100 nM and 1000 nM (sheet 'Lestaurtinib' of Supplementary Table 1),run:Lestaurtinib_02482_R1,Plate:MR011
  potency estimated from few doses: 1460 nM
[2]; compound concentrations:100 nM and 1000 nM (sheet 'Lestaurtinib' of Supplementary Table 1),run:Lestaurtinib_02482_R2,Plate:MR011
  potency estimated from few doses: 1890 nM
[2]; compound concentrations:100 nM and 1000 nM (sheet 'Lestaurtinib' of Supplementary Table 1),run:Lestaurtinib_02487_R1,Plate:MR012
  potency estimated from few doses: 1210 nM
[2]; compound concentrations:100 nM and 1000 nM (sheet 'Lestaurtinib' of Supplementary Table 1),run:Lestaurtinib_02566_R1,Plate:MR014
  potency estimated from few doses: 946 nM
[2]; compound concentrations:100 nM and 1000 nM (sheet 'Lestaurtinib' of Supplementary Table 1),run:Lestaurtinib_02572_R3,Plate:MR015
  potency estimated from few doses: 1620 nM
[2]; compound concentrations:100 nM and 1000 nM (sheet 'Lestaurtinib' of Supplementary Table 1),run:Lestaurtinib_02577_R1,Plate:MR016
  potency estimated from few doses: 1360 nM
[2]; [4]
  potency estimated from few doses: 1300 nM
[2]; [5]
  potency estimated from few doses: 1360 nM
[2]; [6]
  potency estimated from few doses: 1700 nM
[2]; compound concentrations:100 nM and 1000 nM (sheet 'Lestaurtinib' of Supplementary Table 1),run:Lestaurtinib_02601_R2,Plate:MR018
  potency estimated from few doses: 1460 nM
[2]; [7]
  potency estimated from few doses: 1440 nM
[2]; compound concentrations:100 nM and 1000 nM (sheet 'Lestaurtinib' of Supplementary Table 1),run:Lestaurtinib_02606_R3,Plate:MR019
  potency estimated from few doses: 1350 nM
[2]; compound concentrations:100 nM and 1000 nM (sheet 'Lestaurtinib' of Supplementary Table 1),run:Lestaurtinib_02624_R1,Plate:MR020
  potency estimated from few doses: 1440 nM
[2]; compound concentrations:100 nM and 1000 nM (sheet 'Lestaurtinib' of Supplementary Table 1),run:Lestaurtinib_02624_R2,Plate:MR020
  potency estimated from few doses: 998 nM
[2]; [8]
  potency estimated from few doses: 998 nM
[2]; [9]
  potency estimated from few doses: 916 nM
[2]; compound concentrations:100 nM and 1000 nM (sheet 'Lestaurtinib' of Supplementary Table 1),run:Lestaurtinib_02765_R1,Plate:MR026
  potency estimated from few doses: 1490 nM
[2]; [10]
  potency estimated from few doses: 1830 nM
[2]; compound concentrations:100 nM and 1000 nM (sheet 'Lestaurtinib' of Supplementary Table 1),run:Lestaurtinib_02766_R2,Plate:MR027
  potency estimated from few doses: 1150 nM
[2]; [11]
  potency estimated from few doses: 942 nM
[2]; compound concentrations:100 nM and 1000 nM (sheet 'Lestaurtinib' of Supplementary Table 1),run:Lestaurtinib_02768_R1,Plate:MR028
  potency estimated from few doses: 1150 nM
[2]; [12]
  potency estimated from few doses: 923 nM
[2]; [13]
  potency estimated from few doses: 1340 nM
[2]; compound concentrations:100 nM and 1000 nM (sheet 'Lestaurtinib' of Supplementary Table 1),run:Lestaurtinib_02802_R3,Plate:MR029
  potency estimated from few doses: 687 nM
[2]; compound concentrations:100 nM and 1000 nM (sheet 'Lestaurtinib' of Supplementary Table 1),run:Lestaurtinib_03172_R1,Plate:MR031
  potency estimated from few doses: 1310 nM
[2]; [14]
  potency estimated from few doses: 1570 nM
[2]; [15]
  potency estimated from few doses: 1750 nM
[2]; compound concentrations:100 nM and 1000 nM (sheet 'Lestaurtinib' of Supplementary Table 1),run:Lestaurtinib_03260_R2,Plate:MR033
  potency estimated from few doses: 1460 nM
[2]; [16]
  potency estimated from few doses: 1580 nM
[3]; compound concentrations:100 nM and 1000 nM (sheet 'Lestaurtinib' of Supplementary Table 1),run:Lestaurtinib_02339_R2,Plate:MR001
  potency estimated from few doses: 617 nM
[3]; compound concentrations:100 nM and 1000 nM (sheet 'Lestaurtinib' of Supplementary Table 1),run:Lestaurtinib_02339_R3,Plate:MR001
  potency estimated from few doses: 1150 nM
[3]; compound concentrations:100 nM and 1000 nM (sheet 'Lestaurtinib' of Supplementary Table 1),run:Lestaurtinib_02364_R2,Plate:MR002
  potency estimated from few doses: 618 nM
[3]; compound concentrations:100 nM and 1000 nM (sheet 'Lestaurtinib' of Supplementary Table 1),run:Lestaurtinib_02364_R3,Plate:MR002
  potency estimated from few doses: 801 nM
[3]; [17]
  potency estimated from few doses: 1620 nM
[3]; compound concentrations:100 nM and 1000 nM (sheet 'Lestaurtinib' of Supplementary Table 1),run:Lestaurtinib_02367_R3,Plate:MR003
  potency estimated from few doses: 623 nM
[3]; [18]
  potency estimated from few doses: 932 nM
[3]; [19]
  potency estimated from few doses: 763 nM
[3]; compound concentrations:100 nM and 1000 nM (sheet 'Lestaurtinib' of Supplementary Table 1),run:Lestaurtinib_02407_R3,Plate:MR005
  potency estimated from few doses: 1460 nM
[3]; compound concentrations:100 nM and 1000 nM (sheet 'Lestaurtinib' of Supplementary Table 1),run:Lestaurtinib_02422_R1,Plate:MR006
  potency estimated from few doses: 575 nM
[3]; [20]
  potency estimated from few doses: 964 nM
[3]; compound concentrations:100 nM and 1000 nM (sheet 'Lestaurtinib' of Supplementary Table 1),run:Lestaurtinib_02422_R3,Plate:MR006
  potency estimated from few doses: 609 nM
[3]; [21]
  potency estimated from few doses: 865 nM
[3]; [22]
  potency estimated from few doses: 838 nM
[3]; compound concentrations:100 nM and 1000 nM (sheet 'Lestaurtinib' of Supplementary Table 1),run:Lestaurtinib_02443_R3,Plate:MR009
  potency estimated from few doses: 798 nM
[3]; [23]
  potency estimated from few doses: 970 nM
